# Reference: PubChem BioAssay AID687031 (Broad Institute, 2013)
# Screen size: about 1,400 compounds; about 50 (4%) were called active. These entries were drawn from the full list. Measured potencies and affinities stand elsewhere. Unmarked numbers belong to inactive results.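 Rule for the calls: active = fitted curve reaches 30% CPE protection at or below the top valid dose, with every test run called active; inconclusive = test runs disagree, some active and some not; inactive = every test run inactive, including effects in the wrong direction.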
# Experiment: antiviral rescue of DENV2-infected BHK-21 cells – cell-based, ATP luminescence, cherry-pick, dose response (AID 687031);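 note: 0% = infected DMSO wells and 100% = uninfected cell wells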
# Conditions: BHK-21 DENV2 CPE protection, 5 d; series mostly up to 19.5 µM; CPE protection (higher = active): at the top concentration
row,SMILES,CPE protection (higher = active)
1,COc1cccc(-c2ccc3c(c2)[C@H]2[C@H](CCN2S(=O)(=O)c2cn(C)cn2)[C@@H](CO)N3)c1,-4.08%
2,COc1cccc(NC(=O)N2[C@@H]3CNC[C@H]2C3c2ccc(-c3ccccc3)cc2)c1 (some centres not stated),-7.29% [at 21 µM]
3,Cc1ccccc1-c1ccc(C2[C@@H]3CN(C(=O)Cc4ccncc4)C[C@H]2N3)cc1 (some centres not stated),-5.08% [at 21 µM]
4,CS(=O)(=O)N1[C@@H]2CNC[C@H]1C2c1ccc(-c2ccccc2)cc1 (some centres not stated),1.08%
5,C[C@@H]1CN([C@H](C)CO)C(=O)c2cccc(NC(=O)Nc3ccc4c(c3)OCO4)c2O[C@H]1CN(C)C(=O)Nc1ccccc1,-7.43%
6,CCOC(=O)CC[C@H](NC(=O)Cn1cnc2c(OCc3ccccc3)ncnc21)C(=O)OCC,-6.24%
7,COc1ccc(C(CNC(=O)COc2cc(C)ccc2Cl)N2CCCCC2)cc1 (configuration not stated),-7.55%
8,COc1ccc2o/c(=N\O)c(C(=O)Nc3ccc(C)cc3)cc2c1,21.5%
9,COc1cc(S(=O)(=O)NCc2ccncc2)c(OC)cc1Br,-11.7%
10,CO[C@@H]1CN(C)C(=O)c2ccc(NC(=O)CC(F)(F)F)cc2OC[C@H](C)N(C(C)=O)C[C@@H]1C,9.73%
11,O=C1Nc2ccccc2SC1c1ccccc1 (configuration not stated),22.8%
12,O=C1Nc2ccccc2C(=O)N(C2CCCC2)C1C(=O)NC1CC1 (configuration not stated),-7.26%
13,C[C@@H]1CN([C@H](C)CO)C(=O)c2cc(N(C)C)ccc2O[C@@H](C)CCCCO[C@@H]1CN(C)C(=O)CCC(F)(F)F,6.42%
14,Cc1nccn1CC(O)COc1ccc(Cl)cc1Cl (configuration not stated),-6.74%
15,OC(COc1ccc(Cl)cc1Cl)Cn1ccnc1 (configuration not stated),2.84%
16,CCC(C(=O)Nc1c(C)cccc1C)n1c(-c2ccc(=O)[nH]c2)nc2ccccc21 (configuration not stated),6.71%
17,O=C(NCc1ccc2c(c1)OCO2)C(=O)NCC1OCCCN1S(=O)(=O)c1ccccc1 (configuration not stated),-15.4%
18,Cc1ccc(C(=O)NCC(=O)Nc2ccc(S(=O)(=O)Nc3cc(C)nc(C)n3)cc2)cc1,-0.439%
19,O=C(C[C@H]1CC[C@@H]2[C@H](COC[C@H](O)CN2C(=O)Cc2ccccc2)O1)NC1CCCC1,2.96% [at 21 µM]
20,Cc1ccc(S(=O)(=O)Nc2cccc(C(=O)NCCCn3ccnc3)c2)cc1F,-1.15%
21,CCOC(=O)N1CCC(NC(=O)c2cccc3c2C(=O)N(CCOC)C3)CC1,8.32%
22,CCOC(=O)N1CCC(NS(=O)(=O)c2ccc(C#N)cc2)CC1,-10.4%
23,CC(C)OC(=O)c1ccc(NCc2cc(O)ccc2O)cc1,-7.2%

row,SMILES,CPE protection (higher = active)
1,CCOC(=O)N1C=CC=C[C@@H]2[C@@H](N3C(=O)c4ccccc4C3=O)C(=O)N21,-9.2%
2,COc1ccc(C2CC(c3cccs3)=NN2C(=O)CCC(=O)O)cc1OC (configuration not stated),-2.94%
3,COc1ccc(NC(=O)Nc2cccc3c2O[C@H](CN(C)C(=O)Nc2ccc(OC)cc2)[C@@H](C)CN([C@@H](C)CO)C3=O)cc1,-19.9%
4,Cc1cccnc1,-1.59%
5,Cc1ccccc1NS(=O)(=O)c1ccc(S(=O)(=O)N2CCCC2)cc1,2.34%
6,CC(=O)N1c2ccc(S(=O)(=O)NCCC(=O)N3CCCC(C)C3)cc2CC1C (configuration not stated),-15.9%
7,CCOc1ccc(C(=O)Nc2ccc(CN3CCOCC3)cc2)cc1Cl,2.94%
8,Cc1ccc(NC(=O)C2CCCCC2)cc1C,14.2%
9,Brc1ccc(OCc2nnc(SCC3CCCCC3)o2)cc1,1.56%
10,N#CCSc1ccccc1NC(=O)CN1C(=O)C(=O)N(Cc2ccccc2)C1=O,-15.2%
11,COc1ccccc1N1CCN(S(=O)(=O)CCNC(=O)CCc2ccccc2)CC1,5.74%
12,COCCNC(=O)CCC1CCN(Cc2ccc(-c3ccccc3)cc2)CC1,-10.3%
13,C[C@@H]1CN([C@H](C)CO)C(=O)Cc2cc(NC(=O)CCCCCC(=O)Nc3ccccc3N)ccc2O[C@@H]1CN(C)Cc1ccc(Cl)c(Cl)c1,-2.74%
14,CCc1nc2c(OCCc3cccc(OC)c3)cccn2c1N(C)C(=O)c1ccc(C)cc1,3.2%
15,CN1[C@@H]2Cn3c(ccc(C4=CCCC4)c3=O)[C@H]1[C@@H](C(=O)N1CCCCC1)[C@@H]2CO,21.2%
16,CCCN1[C@H](C(=O)OC)[C@@H](CO)[C@@H]2Cn3c(ccc(C4=CCCC4)c3=O)[C@@H]21,8.66%
17,O=C(Nc1ccc2c(c1)OCCO2)c1cccc(C(=O)Nc2ccc3c(c2)OCCO3)c1,16.2%
18,O=C(COC(=O)CNC(=O)c1ccc(Cl)cc1)Nc1ncc(C(F)(F)F)cc1Cl,9.18%
19,Cc1ccccc1OCC(=O)OCC(=O)NCCNC(=O)COC(=O)COc1ccccc1C,7.36%
20,CC1CC(C)CN(C(=O)COC(=O)c2nccnc2N)C1 (configuration not stated),8.89%
21,O=C(COc1ccc(-c2nnco2)cc1)NCc1ccccc1Cl,-5.13%
22,Cc1ccccc1S(=O)(=O)N1[C@H](C#N)[C@H](c2ccccc2)[C@@H]1CO,7.31% [at 21 µM]
23,CN1C(=O)c2cc(NC(=O)NC3CCCC3)ccc2OC[C@H]2O[C@@H](CC(=O)NCC3CC3)CC[C@@H]21,-8.11% [at 23.5 µM]

row,SMILES,CPE protection (higher = active)
1,Cc1ccccc1-c1cnc(C(O)c2cccc(C)c2C)[nH]1 (configuration not stated),8.04%
2,CC(C)c1ccc(S(=O)(=O)N2CCN(C(=O)n3ccnc3)CC2)cc1,3.32%
3,CC(=O)Nc1cc(-c2ccc(C(=O)NC3CC3)cc2)cn2c(-c3cccc(C(F)(F)F)c3)cnc12,-8.05%
4,COc1ccc(C(CNC(=O)CCNC(=O)c2ccc(Br)cc2)N2CCOCC2)cc1 (configuration not stated),10.9%
5,Cc1ccc(NC(=O)C2(c3cccs3)CCOCC2)cc1C,16.6%
6,Cc1ccccc1-c1csc(C(C)(O)c2ccccc2)n1 (configuration not stated),16.6%
7,O=C(c1ccncc1)N1CCCC(N2CCN(c3cccc(C(F)(F)F)c3)CC2)C1 (configuration not stated),22.6%
8,O=C(c1cc(C2CC2)on1)N1CCCC(N2CCN(c3cccc(C(F)(F)F)c3)CC2)C1 (configuration not stated),8.43%
9,CN(CC(=O)Nc1ccc(Cl)cc1)C(=O)CCc1nc2sc3c(c2c(=O)[nH]1)CCCC3,-2.63%
10,COC(=O)[C@@H]1[C@H](CCc2ccccc2)NC(=O)N(Cc2ccccc2)[C@@H]1C,-7.83%
11,CC#CCN1C(=O)N[C@@H](c2ccccc2)C(C(=O)OC)=C1C,-2.29%
12,O=S(=O)(NN=Cc1cccc(Cl)c1)c1ccccc1,-10.2%
13,Cc1ccc2c(COC(=O)CNC(=O)c3ccccc3)cc(=O)oc2c1,-8.55%
14,COc1cc(OC)cc(C(=O)NCCC(c2ccccc2)c2ccccc2)c1,-16.4%
15,C[C@@H]1CN([C@H](C)CO)C(=O)c2cc(NC(=O)c3ccccc3)ccc2O[C@@H](C)CCCCO[C@@H]1CN(C)S(=O)(=O)c1ccc(F)cc1,14.4%
16,Cc1noc(C)c1NC(=O)Nc1ccc2c(c1)C(=O)N([C@@H](C)CO)C[C@@H](C)[C@@H](CN(C)C)OCCCC[C@@H](C)O2,-7.08%
17,Cc1noc(C)c1NC(=O)Nc1ccc2c(c1)C(=O)N([C@@H](C)CO)C[C@@H](C)[C@@H](CN(C)Cc1ccccc1)OCCCC[C@@H](C)O2,18.2%
18,C[C@@H]1CCCCO[C@@H](CN(C)S(=O)(=O)c2ccc(F)cc2)[C@@H](C)CN([C@@H](C)CO)C(=O)c2cc(NC(=O)c3ccccc3)ccc2O1,-0.86%
19,Cc1cnc(CNC(=O)C2CCC(=O)N(Cc3ccc(Cl)cc3)C2)[nH]1 (configuration not stated),-5.86%
20,ClC(CCN1CCN(Cc2ccccc2)CC1)c1ccccc1 (configuration not stated),0.446%
21,Cc1cccc(N(CC(=O)NC(C)(C)C)C(=O)CNC(=O)c2cccs2)c1C,-10.1%
22,CS(=O)(=O)N1CCc2cc(C(=O)N3CCN(c4ccccc4)CC3)ccc21,14.1%
23,CC1CCN(C(=O)COC(=O)c2cc3ccccc3oc2=O)CC1,29.4%

row,SMILES,CPE protection (higher = active)
1,CCOC(=O)N1CCC(NCCNC(=O)c2ccc(F)c(F)c2)CC1,-26.1%
2,Cc1noc(C)c1NC(=O)N(C)C[C@@H]1Oc2c(NS(=O)(=O)c3ccccc3)cccc2C(=O)N([C@@H](C)CO)C[C@@H]1C,1.59%
3,CCNC(=O)C1(C)CCN(Cc2noc(-c3c(C)noc3C)n2)C1 (configuration not stated),2.45%
4,O=C(NC1CCCCC1)N[C@H]1C=C[C@@H](CC(=O)N2CCOCC2)O[C@@H]1CO,15.7%
5,O=C(C[C@H]1C=C[C@H](NS(=O)(=O)c2ccccc2)[C@H](CO)O1)N1CCC(Cc2ccccc2)CC1,-16.4%
6,CCN(c1ccccc1)S(=O)(=O)c1ccc(OC)c(NC(=O)C2CCC2)c1,-14.6%
7,Cc1cccc(OCC(=O)NNC(=O)C2CCCCC2C(=O)O)c1 (configuration not stated),-36.8%
8,CN1CCN(CCOc2ccc(-c3ccccc3)cc2)CC1,-14.5%
9,c1ccc(-c2ccc(OCCN3CCOCC3)cc2)cc1,6.91%
10,Cc1cc(=O)oc2cc(OCCSCCN3CCCC3)ccc12,-9.74%
11,O=C(NCc1cc(C(F)(F)F)cc(C(F)(F)F)c1)C1CC(c2cccc(F)c2)=NO1 (configuration not stated),1.22%
12,O=C(C[C@@H]1CC[C@H]2[C@@H](COC[C@@H](O)CN2C(=O)c2ccncc2)O1)NCc1ccc(-c2ccccc2)cc1,-12.4%
13,CCCC[C@@H]1CNC(=O)C(=O)N1CCCCC1CCCCC1,1.63%
14,CCC(=O)Nc1ccc2c(c1)C(=O)N(C)[C@@H]1CC[C@H](CC(=O)N[C@@H](C)c3ccccc3)O[C@@H]1CO2,30.3%
15,O=C(NCc1ccccc1F)[C@H]1N[C@H]2c3ccc(-c4ccccc4F)c(=O)n3C[C@H]2[C@@H]1CO,22.1%
16,O=C(NCCN1CCCC1)[C@H]1N[C@H]2c3ccc(-c4ccccc4)c(=O)n3C[C@H]2[C@@H]1CO,4.15%
17,O=C(c1cc(-c2ccccc2)n[nH]1)N1CCN(S(=O)(=O)c2ccccc2)CC1,8.57%
18,COCCn1nnnc1C(c1cc2cc(C)ccc2[nH]c1=O)N1CCN(C2CCCCC2)CC1 (configuration not stated),9.44%
19,CCN(CC(=O)Nc1c(F)cccc1F)C(=O)c1cccc(S(=O)(=O)NCc2ccccc2)c1,-0.434%
20,CCN(CC(=O)Nc1cc(Cl)ccc1-n1cncn1)Cc1nc2ccccc2c(=O)[nH]1,1.83%
21,C[C@@H]1CN([C@H](C)CO)C(=O)Cc2cc(NC(=O)Cn3cnnn3)ccc2O[C@@H]1CN(C)Cc1ccc(C(=O)Nc2ccccc2N)cc1,21.3% [at 18 µM]
22,Cc1cnc(CN(C)C(=O)CC2C(=O)NCCN2Cc2cccc(F)c2F)[nH]1 (configuration not stated),12.8%
23,CCCN1CCC(NC(=O)CC2C(=O)NCCN2Cc2cccc(OC)c2)CC1 (configuration not stated),7.2%
